Consider 13 compounds from PubChem BioAssay (NCI).

Among the test systems are HCT-15 colon; HT29 colon; SNB-75 CNS; SNB-19 CNS; U251 CNS; PC-3 prostate; SK-MEL-5 melanoma; UACC-62 melanoma; LOX IMVI melanoma; SK-MEL-28 melanoma.
Common to all, as to test: NCI-60 one-dose screen, 48 h (100 = growth as untreated, 0 = no growth, -100 = all killed)
Conditions in all cases: 10 µM unless noted

Compounds without any hit were thinned out: in the full panel of roughly 83,000, 20% have a hit.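 Single-concentration screen, 48 h exposure, 96-well plates. Endpoint: percent growth. Below 10 = active.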 Unmarked numbers belong to inactive results. Activity calls are given as the source filed them.

Take `CC/C(Cc1ccccc1)=C(/c1ccc(O)cc1)c1ccc(OCCN2CCCC2)cc1`: the growth with HCT-15 colon was -56.2% (active); with HT29 colon it was -57% (active); in the experiment on SNB-75 CNS, -22.6% (active); in the experiment with SNB-19 CNS, 0.126% (active); with U251 CNS it was -89.1% (active); in the experiment on PC-3 prostate, -32.2% (active). Moreover, the growth in the experiment on SK-MEL-5 melanoma is -100% (active); with UACC-62 melanoma, -77.7% (active); in the experiment with LOX IMVI melanoma, -100% (active); with SK-MEL-28 melanoma, -84.5% (active).
As to `COc1ccc2nc3cc(Cl)ccc3c(N3CCN(c4nccc(Nc5ccc(Cl)cc5)n4)CC3)c2c1`, the growth was 56.5% with HCT-15 colon; 69.7% in the experiment on HT29 colon; 51.4% with SNB-75 CNS; 92% with SNB-19 CNS; 62.1% with U251 CNS; 40.3% in the experiment with PC-3 prostate. Also, the growth was 86.7% in the experiment with SK-MEL-5 melanoma, 81.6% in the experiment with UACC-62 melanoma, 61.9% in the experiment with LOX IMVI melanoma and 81.8% in the experiment on SK-MEL-28 melanoma.
In the case of `CC/C=C\C[C@H](F)C/C=C1/C(=O)C=C[C@@H]1C/C=C\CCCC(=O)OC`, the growth was -32.8% (active) with HCT-15 colon; -31% (active) in the experiment on HT29 colon; 61.9% in the experiment on SNB-75 CNS; 34% with SNB-19 CNS; 1.8% (active) with U251 CNS; 12.9% with PC-3 prostate. The growth in the experiment on SK-MEL-5 melanoma is -81.8% (active); in the experiment with UACC-62 melanoma, -49.4% (active); with LOX IMVI melanoma it was -49.7% (active); with SK-MEL-28 melanoma it was 9.64% (active).
For `NC1=CC(=O)C(=O)c2ccccc21`, the growth was 92.1% in the experiment on HCT-15 colon; 106% with HT29 colon; 113% in the experiment with SNB-75 CNS; 93.2% with SNB-19 CNS; 88% in the experiment on U251 CNS; 91.1% with PC-3 prostate. Further, the growth in the experiment on SK-MEL-5 melanoma was 77.5%; in the experiment on UACC-62 melanoma, 39.4%; with LOX IMVI melanoma it was 7.65% (active); in the experiment on SK-MEL-28 melanoma it was 75.2%.
As for `CCCC(=O)Oc1ccc(/C(=C(/CC)Cc2ccccc2)c2ccc(OCCN3CCCC3)cc2)cc1`, the growth in the experiment with HCT-15 colon is 41.8%; with HT29 colon, 16.5%; in the experiment with SNB-75 CNS it was 62.5%; with SNB-19 CNS it was 94.2%; with U251 CNS, 49%; in the experiment on PC-3 prostate, 70%. Further, the growth was 66.2% with SK-MEL-5 melanoma, 23.7% in the experiment on UACC-62 melanoma, 25.2% with LOX IMVI melanoma and -19.8% (active) in the experiment on SK-MEL-28 melanoma.
Consider `O=C1c2cc3c(cc2-c2c1c1cc(Cl)c(Cl)cc1c(=O)n2C[C@H](O)CO)OCO3`, for which the growth with HCT-15 colon is 1.28% (active); with HT29 colon, -38.8% (active); in the experiment with SNB-75 CNS, -31.4% (active); in the experiment with SNB-19 CNS, -6.61% (active); with U251 CNS, -63.4% (active); with PC-3 prostate, 5.35% (active). The growth in the experiment with SK-MEL-5 melanoma is -84.8% (active); with UACC-62 melanoma, -66.8% (active); in the experiment with LOX IMVI melanoma it was -70.9% (active); in the experiment with SK-MEL-28 melanoma it was 0.507% (active).
As for `COc1ccc(N(Cc2cc(OC)c(OC)c(OC)c2)C2OC(=O)c3ccccc32)cc1` (stereo not given), the growth in the experiment on HCT-15 colon was 36.1%; with HT29 colon, 5.34% (active); in the experiment on SNB-75 CNS it was -6.32% (active); with SNB-19 CNS, 53.3%; with U251 CNS, 19.4%; in the experiment on PC-3 prostate, 25.2%. Moreover, the growth is 18.2% in the experiment on SK-MEL-5 melanoma, 44.2% in the experiment on UACC-62 melanoma, 46.2% in the experiment with LOX IMVI melanoma and 55.5% with SK-MEL-28 melanoma.
As to `O=C1c2cccnc2C(=O)c2c1c(C(=O)OCCN1CCCCC1)c1ccccn21`, the growth with HCT-15 colon is -48.4% (active); with HT29 colon, -9.8% (active); in the experiment with SNB-75 CNS, -63.7% (active); in the experiment on SNB-19 CNS, -31.8% (active); in the experiment on U251 CNS, -29.9% (active); in the experiment with PC-3 prostate, 9.27% (active). The growth with SK-MEL-5 melanoma was -97% (active); in the experiment with UACC-62 melanoma it was -41.2% (active); with LOX IMVI melanoma, -58.6% (active); in the experiment with SK-MEL-28 melanoma, -37.9% (active).
`Nc1ccc(N2CCOCC2)cc1`: the growth in the experiment on HCT-15 colon is 103%; in the experiment with HT29 colon, 109%; in the experiment on SNB-75 CNS, 91.9%; in the experiment on SNB-19 CNS, 91.1%; with U251 CNS, 98%; with PC-3 prostate, 101%. Moreover, the growth with SK-MEL-5 melanoma is 92.7%; with UACC-62 melanoma it was 86.6%; with LOX IMVI melanoma, 104%; in the experiment with SK-MEL-28 melanoma, 118%.
With `C/C(=C(/c1ccc(O)cc1)c1ccc(OCCN(C)C)cc1)c1ccccc1`, the growth with HCT-15 colon was 73.9%; with HT29 colon, 22.1%; in the experiment with SNB-75 CNS it was 53.4%; in the experiment with SNB-19 CNS it was 96.1%; in the experiment on U251 CNS, 70.5%; in the experiment on PC-3 prostate, 80.3%. The growth in the experiment with SK-MEL-5 melanoma is 75.1%; with UACC-62 melanoma, 36.8%; in the experiment with LOX IMVI melanoma, 82.8%; with SK-MEL-28 melanoma, 45.3%.
As to `CNCc1cccc2c1OCCOCCOCCN(C)S(=O)(=O)c1ccc(cc1)-c1cnc(N)c(n1)C(=O)N2`, the growth with HCT-15 colon is 11.4%; in the experiment with HT29 colon, 13.2%; in the experiment with SNB-75 CNS, 33.2%; with SNB-19 CNS, 93.3%; with U251 CNS, 12.8%; in the experiment with PC-3 prostate, 54.1%. For the same compound, the growth in the experiment on SK-MEL-5 melanoma is 82.5%; in the experiment with UACC-62 melanoma, 29.4%; in the experiment with LOX IMVI melanoma it was -16% (active); in the experiment with SK-MEL-28 melanoma it was 68%.
Consider `O=c1[nH]c(-c2ccccn2)nc2sc3c(c12)CCCCC3`, for which the growth in the experiment with HCT-15 colon was 34.3%; in the experiment on HT29 colon it was 36.9%; in the experiment on SNB-75 CNS it was 80.9%; in the experiment with SNB-19 CNS, 46.1%; with U251 CNS, 17.1%; in the experiment on PC-3 prostate it was 44.2%. In addition, the growth in the experiment with SK-MEL-5 melanoma was 44.5%; in the experiment with UACC-62 melanoma it was 20.2%; in the experiment with LOX IMVI melanoma it was 8.61% (active); with SK-MEL-28 melanoma it was 45.2%.
For `CCCCCCCCCCCCCCCCCCSC1=CC(=O)C(OC)=C(OC)C1=O`, the growth with HCT-15 colon is 98.7%; in the experiment on HT29 colon it was 107%; in the experiment on SNB-75 CNS, 95.1%; in the experiment with SNB-19 CNS, 91.9%; with U251 CNS it was 76.4%; in the experiment on PC-3 prostate, 52%. For the same compound, the growth is 86.3% with SK-MEL-5 melanoma, 77% with UACC-62 melanoma, 45.9% with LOX IMVI melanoma and 97.3% with SK-MEL-28 melanoma.
